The results in this text go back to PubChem BioAssay (NCI).

About 83,000 compounds went through this panel and 20% of them were active in at least one assay; those are over-represented in the sample as a whole.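 Plates (96-well) were seeded with cells, treated with compound at one concentration, and incubated for 48 hours before percent growth was determined.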 Activity calls are given as the source filed them. Rule for the calls: active = growth percent below 10; inactive = the rest.

The test concerns SF-268 CNS. The test can be described thus: NCI-60 one-dose screen, 48 h (100 = growth as untreated, 0 = no growth, -100 = all killed). Conditions: 10 µM.
Regarding `COc1ccc(/C=C2\CCCC3=C2NC(N)=NC3c2ccc(OC)cc2)cc1` (stereo not given), the growth was 109% (inactive).
Under `CN(C)CCCOc1cccc(NC2=C(Cl)C(=O)C(Nc3cccc(OCCCN(C)C)c3)=C(Cl)C2=O)c1` stands -62.6% (active); under `N#CC1=C(N)Oc2cc(N)ccc2C1c1cccnc1` (stereo not given), 93.4% (inactive); under `COc1cc(/C=C/c2cc(/C=C/c3ccc(O)c(OC)c3)n(C(=O)Nc3ccc(C)cc3)n2)ccc1O`, -11.5% (active).
With `Cc1ccc(-n2nnnc2N)c(C)c1`, the growth was 114% (inactive).
Take `CCCCN(CCCC)C(=O)[C@H](CC)[C@@H]1CC[C@@H](C)[C@@H]([C@H](C)[C@@H](O)[C@@H](C)C(=O)[C@H](CC)C2O[C@]3(C=C[C@@H](O)[C@]4(CC[C@@](C)([C@H]5CC[C@](O)(CC)[C@H](C)O5)O4)O3)[C@H](C)C[C@@H]2C)O1` (stereo not given in full): the growth is 19.6% (inactive).
As to `COc1ccc2c(c1)C(=O)/C(=C/c1ccc([N+](=O)[O-])o1)O2`, the growth was -72.7% (active).
Under `Cc1ccc(S(=O)(=O)N(C)CCCCCC(=O)O)cc1` stands 99% (inactive); under `NC1=NC(c2ccc(Cl)cc2)C2=C(N1)/C(=C/c1ccc(Cl)cc1)CCC2` (stereo not given), 83.2% (inactive); under `S=C(NCc1ccccc1)NCc1ccccc1`, 95.8% (inactive).
As to `COc1cc2cc(Oc3ccc(NC(=O)c4ccccc4)cc3)c(C)nc2cc1OC`, the growth was 65.5% (inactive).
Under `Cc1c(Cl)cccc1NC(=O)CN1CCOCC1` stands 97.1% (inactive).
With `C=CCN(CC=C)C(=O)[C@H](CC)[C@@H]1CC[C@@H](C)[C@@H]([C@H](C)[C@@H](O)[C@@H](C)C(=O)[C@H](CC)C2O[C@]3(C=CC(=O)[C@]4(CC[C@@](C)([C@H]5CC[C@](O)(CC)[C@H](C)O5)O4)O3)[C@H](C)C[C@@H]2C)O1` (stereo not given in full), the growth was 58.9% (inactive).
For the compound `CCN1CCN(CCC(=O)Nc2cccc(-n3cc(-c4ccncc4)c(-c4ccc(Cl)c(OC)c4)n3)c2)CC1`, the growth is 35.4% (inactive).
Under `Nc1ccn(Cc2nnc(CCC(=O)c3nc4ccccc4[nH]3)o2)c(=O)n1` stands 95.8% (inactive); under `Cc1ccc2nc(Cl)c(-c3nc4ccccc4o3)cc2c1`, 87.9% (inactive); under `C/C=C/CSC(C)(C)C(=O)NC`, 103% (inactive).
Under `COc1cc2c(Nc3ccc(S(N)(=O)=O)cc3)ncnc2c(OC)c1OC` stands 90.2% (inactive).
In the case of `CC(=O)OC1C=CC(OC(C)=O)O1` (stereo not given), the growth was 97.4% (inactive).
Consider `CC(=O)C1N=NCC1c1ccccc1` (stereo not given), for which the growth is 104% (inactive).
Under `O=C(CN(C1CCCCC1)C1CCCCC1)Nc1ccc(S(=O)(=O)c2ccc(NC(=O)CN(C3CCCCC3)C3CCCCC3)cc2)cc1` stands -7.58% (active); under `Cc1c[nH]c(=O)n(Cc2nnc(CCC(=O)c3nc4ccccc4[nH]3)o2)c1=O`, 36.6% (inactive); under `O=C(CCn1cnc2c(cc(-c3ccccc3)n2-c2ccccc2)c1=O)Nc1ccc(F)cc1`, 70% (inactive).
Regarding `CN(C)CCOc1cccc(NC2=C(Cl)C(=O)C(Nc3cccc(OCCN(C)C)c3)=C(Cl)C2=O)c1`, the growth is -50% (active).
Under `CN1CCN(CCC(=O)Nc2cccc(-n3cc(-c4ccncc4)c(-c4ccc(Cl)c(O)c4)n3)c2)CC1` stands 50.8% (inactive); under `CC(=O)Nc1ccc(CC[C@H]2CCC/C=C/[C@@H]3C[C@H](O)C[C@H]3[C@H](O)/C=C/C(=O)O2)cc1`, 13.8% (inactive); under `CN(C)CCN(Cc1ccccc1)c1ccc2ccccc2n1`, 103% (inactive).
To `C/C(=N\O)c1ccc(NC(=O)CSc2nnc(-c3ccccc3)n2-c2ccccc2)cc1` belongs 99.8% (inactive); to `CCC(CC)n1c(C)cc(=O)n1C(CC)CC`, 100% (inactive).
Under `CC[C@@H](C(=O)[C@H](C)[C@H](O)[C@@H](C)[C@H]1O[C@H]([C@@H](CC)C(=O)O)CC[C@H]1C)C1O[C@]2(C=C[C@@H](O)[C@]3(CC[C@@](C)([C@H]4CC[C@](O)(CC)[C@H](C)O4)O3)O2)[C@H](C)C[C@@H]1C` (stereo not given in full) stands 38% (inactive); under `O=C(O)c1cc([N+](=O)[O-])ccc1Oc1ccccc1`, 97.3% (inactive).
In the case of `O=[N+]([O-])c1cccc(/C=N/NC(=S)NC23CC4CC(CC(C4)C2)C3)c1`, the growth is 77.8% (inactive).
Under `COc1cc(C(=O)n2nc(-c3cc(OC)c(OC)c(OC)c3)nc2N)cc(OC)c1OC` stands 93.4% (inactive); under `COc1ccc(-c2n[nH]nc2-c2cc(OC)c(OC)c(OC)c2)cc1`, 9.64% (active); under `C=CCN(CC=C)C(=O)[C@H](CC)[C@@H]1CC[C@@H](C)[C@@H]([C@H](C)[C@@H](O)[C@@H](C)C(=O)[C@H](CC)C2O[C@]3(C=C[C@@H](O)[C@]4(CC[C@@](C)([C@H]5CC[C@](O)(CC)[C@H](C)O5)O4)O3)[C@H](C)C[C@@H]2C)O1` (stereo not given in full), 41.7% (inactive).
`O=C(Nc1cccc2c1CCCC2)c1cc2ccccc2cc1O`: the growth is 38.2% (inactive).
To `O=C1/C=C/[C@@H](O)[C@@H]2C[C@@H](O)C[C@H]2/C=C/CCC[C@H](CCc2ccc(NC(=S)Nc3ccc4c(c3)C(=O)OC43c4ccc(O)cc4Oc4cc(O)ccc43)cc2)O1` belongs 12.8% (inactive); to `COc1cc(/C=C/c2cc(/C=C/c3ccc(O)c(OC)c3)nc(N)n2)ccc1O`, 3.56% (active).
In the case of `CC(=O)Oc1cc(OC(C)=O)c2ccccc2c1OC(C)=O`, the growth is 87.9% (inactive).
To `CCOc1ccccc1/C=N\N=C\c1ccccc1O` belongs 94.7% (inactive).
